Screens deposited in PubChem BioAssay by National Center for Advancing Translational Sciences (NCATS).
ERK AVP block: qHTS Assay for Inhibitors of the ERK Signaling Pathway using a Homogeneous Screening Assay | Potency, µM (doses to about 57.5 µM), for inactives: top-dose activity, negative = inhibition, most hits filed as inhibitors | hit rate 0.99% among 72,000 | HEK293-V1b, vasopressin-stimulated pERK AlphaScreen; also: potency is read from the fitted curve at half-maximal effect; % is scaled to controls: 0 for no effect and ±100 for the full control effect; nearly all actives have a fitted effect of over 55% in size
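Overnight-seeded V1b-HEK293 cells in 1% FBS got compound, then vasopressin (25 nM final, 5 min, 37C), then lysis buffer. AlphaScreen detection of phospho-ERK; activity normalized to basal and full-stimulation controls.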
YjeE inh: qHTS Assay for Inhibitors of YjeE | purified YjeE enzyme, qHTS inhibition assay | Potency, µM | hit rate 0.05% among 71,000 | AID 605, 2007
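Fluorescence polarization of a BODIPY Texas Red–ADP probe (2 uM) bound to purified YjeE (10 uM) was read after 15 min room-temperature incubation with compounds. Loss of polarization marks inhibitors; ADP serves as titrated control.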
15-hLO inh: qHTS Assay for Inhibitors of 15-hLO (15-human lipoxygenase). purified 15hLO-1, xylenol orange hydroperoxide absorbance. Potency, µM (top dose mostly 57.1 µM), for inactives: at the top dose activity change, negative = inhibition, hits mostly inhibitors. hit rate 1.4% among 74,000. Polyunsaturated fatty acid lipoxygenase ALOX15 (Homo sapiens), P16050; also: potency is read from the fitted curve at half-maximal effect; % is scaled to controls: 0 for no effect and ±100 for the full control effect; nearly all actives have a fitted effect of over 55% in size
Target sequence (P16050 whole entry, looked up): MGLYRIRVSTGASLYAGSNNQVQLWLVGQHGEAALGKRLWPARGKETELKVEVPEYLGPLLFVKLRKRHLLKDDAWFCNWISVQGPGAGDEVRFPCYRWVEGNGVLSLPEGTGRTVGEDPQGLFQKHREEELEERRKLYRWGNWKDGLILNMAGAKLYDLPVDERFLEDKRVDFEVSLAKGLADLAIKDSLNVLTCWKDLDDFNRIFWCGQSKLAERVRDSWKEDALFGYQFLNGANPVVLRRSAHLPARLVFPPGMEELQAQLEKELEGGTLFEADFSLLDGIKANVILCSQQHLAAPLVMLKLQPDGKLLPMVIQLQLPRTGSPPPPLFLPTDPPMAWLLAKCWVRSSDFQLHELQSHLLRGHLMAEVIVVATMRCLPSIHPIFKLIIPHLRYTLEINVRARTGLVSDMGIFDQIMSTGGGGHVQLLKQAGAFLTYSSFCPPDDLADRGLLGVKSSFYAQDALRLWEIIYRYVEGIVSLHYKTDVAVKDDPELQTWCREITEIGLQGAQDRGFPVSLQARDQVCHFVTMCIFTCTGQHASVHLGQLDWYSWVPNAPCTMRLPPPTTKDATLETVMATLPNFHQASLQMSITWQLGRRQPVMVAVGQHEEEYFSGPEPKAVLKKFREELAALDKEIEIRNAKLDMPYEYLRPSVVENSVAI
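Inhibition is scored from a chromogenic endpoint. After 15 min enzyme-compound contact, arachidonic acid (50 uM final) reacts 6 min with 40 nM 15hLO-1 at room temperature, then Fe-XO reagent is added for 30 min and absorbance ratio recorded.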
DNA Pol III inh: qHTS Assay for Inhibitors of DNA Polymerase III Holoenzyme System. hit rate 0.25% among 71,000. Potency, µM (series often up to 57.1 µM), inactives show at the highest dose activity change, negative = inhibition. reconstituted DNA polymerase III holoenzyme replication, biochemical; also: potency is read from the fitted curve at half-maximal effect; % is scaled to controls: 0 for no effect and ±100 for the full control effect
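Reconstituted *E. coli* holoenzyme (0.35 nM Pol III, 1 nM beta, 154 nM SSB, 2 nM primase) was preincubated with compound for 15 min at RT. Synthesis on 1.4 nM ssM13Gori ran 35 min, then was stopped with PicoGreen/EDTA and read as dsDNA fluorescence.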
Hsp90 Hop PPI: qHTS Assay for Disrupters of an Hsp90 Co-Chaperone Interaction | hit rate 0.44% among 71,000 | Potency, µM (highest dose often 57 µM), without a hit: at the top dose activity change, negative = inhibition | AlphaScreen TPR2A-His6 binding biotin-Hsp90 C-terminal peptide; active = well fitted curve in either direction with a large enough effect; inconclusive = small, poorly fitted or top-dose-only effect, or another doubt; also: potency is read from the fitted curve at half-maximal effect; % is scaled to controls: 0 for no effect and ±100 for the full control effect
Tau filament bind: qHTS Assay for Tau Filament Binding; recombinant tau filaments, thioflavin S fluorescence, 15 h; filaments grown with octadecylsulfate alongside compound; Potency, µM (doses to about 57.1 µM), for the others: at the top dose activity change, negative = inhibition; hit rate 2% among 71,000;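 also: potency is read from the fitted curve at half-maximal effect; % is scaled to controls: 0 for no effect and ±100 for the full control effect; actives lower thioflavin S fluorescence by blocking filaments or displacing dye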
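Tau 2 uM in ThS buffer dispensed; compound added; 60 uM ODS added (finals 1 uM tau, 30 uM ODS); 15 h 37 C; fluor ex450/em510.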
* = called active by the depositor; i = inactive; u = inconclusive; x = no result shown; ! = not confirmed by another sample; [ ] = another dose, or the depositor's remark. A selection: hits, their analogues and other compounds. The true share with any hit is near 4.2%. Unless noted, calls follow the shape of the dose curve; as a rule, active = well fitted curve in the direction sought with a large enough effect; inconclusive = small, poorly fitted or top-dose-only effect, or another doubt; inactive = no such curve, though single readings can be large; an effect the other way counts as inactive or inconclusive.

SMILES	ERK AVP block	YjeE inh	15-hLO inh	DNA Pol III inh	Hsp90 Hop PPI	Tau filament bind
O=c1oc2ccccc2c(O)c1/C=N/c1nc(-c2ccc(O)c(O)c2)cs1	-4.3%[11.5 µM]	i	u	3.4%[11.4 µM]	-2.2%[11 µM]	-6.9%[11.4 µM]
CC1(C)Oc2ccc(C(=O)N3CCCCC3)cc2N(CC(=O)NCc2ccccc2)C1=O	2.1%	i	0.8%	-2.1%	-5.6%	6.8%
Oc1ccccc1-c1cc(C(F)(F)C(F)F)nc(-c2ccccc2)n1	0.7%	i	-18.9%	-14.4%	1.8%	5.6%
COc1ccc(-c2cc(-c3ccc(OC)cc3)[nH]n2)cc1	3.16µM*	i	-3.1%	-4.5%	-2.2%	89.4%
Cc1ccc(N=Cc2cccc(O)c2O)c(C)c1	x	x	6.31µM*	x	x	x
COCCn1nnnc1C(c1ccc(C)cc1)N1CCN(Cc2ccc3c(c2)OCO3)CC1 (stereo not drawn)	-2.1%	i	14.7%	-7.7%	-3.4%	-7.1%
COc1ccccc1N=c1scc(-c2ccc3c(c2)NC(=O)CO3)n1CC1CCCO1 (stereo not drawn)	u	i	-11.9%	-14.5%	u	-13.8%
Nc1ncnc2c1nc(Br)n2C1CC(O)C(CO)O1 (stereo not drawn)	-0.9%	x	-8.5%	x	x	x
CC(=O)Nc1ccc(N2CCN(C(=O)c3cccs3)CC2)cc1	-19.1%	i	5.7%	-5.2%	-3.7%	-10.5%
CC(C)(C)c1ccccc1NC(=O)c1cccnc1	-16.2%	i	5.3%	31.6µM*	-2.1%	-4.8%
O=C(O)c1cccnc1SC1CC(=O)N(Cc2ccccc2)C1=O (stereo not drawn)	-6.5%	i	1.4%	-3.1%	0.4%	87.4%
Nn1cc(-c2ccccc2)nc1SCC(=O)N1CCN(S(=O)(=O)c2ccccc2)CC1	-5.7%	i	-17.1%	4.3%	-13.4%	5.8%
Cn1c(-c2ccc3c(c2)OCO3)cnc1N	17.9%	i	-2.5%	-1.7%	-23.3%	-18.1%
c1ccc2c(c1)oc1c(Nc3ccc(CN4CCOCC4)cc3)ncnc12	20µM*	i	-15.9%	0.6%	-9.0%	-14.1%
CC1CC(C)CN(CCC(=O)Nc2cccc(Cl)c2)C1 (stereo not drawn)	-2.8%	i	2.4%	-8.5%	-4.4%	20µM*
O=C(O)c1cccc([N+](=O)[O-])c1	1.5%	i	8.3%	-2.4%	2.7%	10.4%
COc1ccc(OC)c(N(CC(=O)Nc2cccnc2)S(=O)(=O)c2ccc(OC)c(OC)c2)c1	-28.2%	i	2.4%	1.1%	-7.1%	10.2%
CCCCCCn1cnc2c(c1=O)c1nc3ccccc3nc1n2/N=C/c1ccco1	-6.7%	i	-1.7%	0.3%	-0.2%	u
CCOC(=O)c1cnc2c(C(=O)OC)cccc2c1NCc1ccco1	u	i	-9.7%	-9.9%	-6.3%	12.6µM*
CN(c1ccccc1)S(=O)(=O)c1ccc(C(=O)OCC(=O)NCc2ccco2)cc1	10.2%	i	4.8%	-4.3%	-1.8%	-0.5%
CC1CCN(C(=O)c2ccccc2NC(=O)c2cccc(S(=O)(=O)N3CCOCC3)c2)CC1	1.7%	i	-3.6%	1.5%	1.7%	2.2%
O=C(Nc1ccc(N2CCOCC2)cc1)c1ccc2nc(-c3ccco3)c(-c3ccco3)nc2c1	u	i	-22.8%	-3.2%	-4.6%	7.94µM*
O=C(Nc1ccc(-c2noc(COc3ccccc3Cl)n2)cc1)c1ccco1	23.0%	i	-4.1%	10.8%	1.8%	3.16µM*
Cc1cc2cc(CN3C(=O)c4ccccc4C3=O)ccc2n1C	36.9%	i	u	-8.8%	-9.8%	20µM*
O=C(CSc1nc2cc(Cl)ccc2s1)c1ccco1	-6.0%	i	-4.0%	-3.5%	4.1%	-16.9%
SMILES	ERK AVP block	YjeE inh	15-hLO inh	DNA Pol III inh	Hsp90 Hop PPI	Tau filament bind
CCCCCCCC/C=C\CCCCCCCC(=O)O	21.1%	i	-6.1%	-2.9%	2.5%	31.6µM*
COc1ccccc1-n1c(=O)oc2ccc(Cl)cc2c1=O	20µM*	i	1.2%	-3.3%	-4.1%	-12.3%
CCOC(=O)c1ccc(-n2c(=S)sc3c(=O)[nH]c(C)nc32)cc1	26.6%	i	10µM*	-1.9%	-3.7%	8.0%
O=C(c1ccccc1)N1CCN(c2ccc(NCc3ccc4c(c3)OCO4)cc2)CC1	20µM*	i	25.1µM*	-8.3%	u	31.6µM*
CCc1ccccc1N(CC(=O)Nc1cccc(N(C)S(C)(=O)=O)c1)S(C)(=O)=O	-6.8%	i	7.0%	-6.0%	-3.6%	-10.9%
O=C(c1cccs1)N1CCN(C2CCCCC2)CC1	-9.6%	i	-4.7%	-4.5%	-1.8%	0.3%
CS(=O)(=O)Nc1ccc(Nc2c3ccccc3nc3ccccc23)cc1	-5.6%[11.5 µM]	i	1.0%[11.4 µM]	-7.8%[11.4 µM]	-2.6%[11 µM]	1.58µM*
O=C(NCCCn1ccnc1)C(F)(F)C(F)(F)C(=O)NCCCn1ccnc1	-4.4%	i	8.0%	-4.6%	25.1µM*	15.0%
Cc1cc(C)cc(NC(=O)c2cc(S(=O)(=O)NCc3ccco3)ccc2F)c1	-8.9%	i	-5.4%	-4.2%	-4.3%	7.7%
C=CCn1c(=N)n(CC(O)c2ccco2)c2ccccc21 (stereo not drawn)	-8.2%	i	-9.0%	-3.1%	-5.0%	158.0%
COc1cccc(-c2nccc(NCc3ccccc3)n2)c1	10µM*	i	12.6µM*	-10.3%	25.4%	-15.6%
O=C(NC1=NCCS1)c1ccc(-c2ccc(Cl)cc2)o1	0.4%	i	-20.4%	-0.8%	-10.9%	1.6%
Cc1cc(C)c2cc(CN(Cc3ccc4c(c3)OCO4)Cc3nnnn3Cc3ccco3)c(=O)[nH]c2c1	-24.7%	i	10µM*	-24.7%	u	38.0%
CC(=O)c1cccc(NC(=O)Cc2cccs2)c1	-16.0%	i	u	10.4%[11.4 µM]	-5.9%[11 µM]	3.98µM*
O=c1c2ccccc2nc(-c2ccccc2)n1CCN1CCOCC1	0.0%	i	0.9%	-2.3%	-0.4%	-7.8%
COCC(=O)Nc1ccc(N(C)C)cc1	-9.6%	i	-20.1%	-4.9%	-4.4%	-4.4%
COc1ccc(S(=O)(=O)N(C)CC(=O)Nc2ccccc2SC)cc1	-12.2%	i	2.8%	5.6%	-2.8%	11.4%
O=C(c1ccc(F)cc1)c1cn[nH]c1-c1ccccc1O	-13.4%	i	-1.4%	-8.1%	-3.1%	-5.4%
O=C(Nc1nccs1)c1ccc(S(=O)(=O)NCc2cccs2)cc1	-23.0%	i	-8.4%	-4.2%	-4.2%	0.8%
